Assay results from PubChem BioAssay (EPA / NIEHS).
Where “and” joins values, the source holds several entries; their conditions need not be identical. Equal entries are not always repeated. The source holds several records for some structures; these can differ, active in one and inactive in another. Calls of active or inactive are those of the source. Rule for the calls: active = hit-call score of the fitted dose curve at least 0.9, where 1 is the maximum; inactive = score below 0.9.

How the values were obtained:
[1] = read-out: Interleukin-8 (IL8), CXCL8 (gene 3576); assay: BSK_CASM3C_IL8: BioMAP Diversity Plus: CASM3C Assay for Interleukin-8 (IL8) Biomarker Activity (AID 2283042); conditions: primary human coronary artery smooth muscle cells; actives raise or lower the signal;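 note: IL-8 protein level quantified by ELISA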
[2] = read-out: Human Leukocyte Antigen - DR isotype (HLADR), HLA-DRA (gene 3122); assay: BSK_CASM3C_HLADR: BioMAP Diversity Plus: CASM3C Assay for Human Leukocyte Antigen - DR isotype (HLADR) Biomarker Activity (AID 2283043); conditions: primary human coronary artery smooth muscle cells; actives raise or lower the signal;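 note: cell-surface HLA-DR protein level quantified by ELISA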
[3] = read-out: Macrophage colony-stimulating factor (MCSF), CSF1 (gene 1435); assay: BSK_CASM3C_MCSF: BioMAP Diversity Plus: CASM3C Assay for Macrophage colony-stimulating factor (MCSF) Biomarker Activity (AID 2283044); conditions: primary human coronary artery smooth muscle cells; actives raise or lower the signal;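 note: M-CSF protein amount quantified by ELISA after 24 h exposure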
[4] = read-out: Low-density lipoprotein receptor (LDLR), LDLR (gene 3949); assay: BSK_CASM3C_LDLR: BioMAP Diversity Plus: CASM3C Assay for Low-density lipoprotein receptor (LDLR) Biomarker Activity (AID 2283045); conditions: primary human coronary artery smooth muscle cells; actives raise or lower the signal;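 note: LDLR protein level on the cell surface quantified by ELISA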
[5] = read-out: Monocyte Chemoattractant Protein-1 (MCP1), CCL2 (gene 6347); assay: BSK_CASM3C_MCP1: BioMAP Diversity Plus: CASM3C Assay for Monocyte Chemoattractant Protein-1 (MCP1) Biomarker Activity (AID 2283046); conditions: primary human coronary artery smooth muscle cells; actives raise or lower the signal;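 note: MCP-1 level quantified by ELISA 24 h after dosing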
[6] = BSK_CASM3C_Proliferation: Cell Proliferation Assessment in the BioMAP Diversity Plus: CASM3C Assay (AID 2283047); conditions: primary human coronary artery smooth muscle cells;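 note: sulforhodamine B total protein stain as relative cell number at 560 nm; sub-confluent cells exposed 48 h before staining; fitted both ways against DMSO so gain or loss of cell number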
[7] = read-out: Monokine induced gamma interferon (MIG), CXCL9 (gene 4283); assay: BSK_CASM3C_MIG: BioMAP Diversity Plus: CASM3C Assay for Monokine induced gamma interferon (MIG) Biomarker Activity (AID 2283048); conditions: primary human coronary artery smooth muscle cells; actives raise or lower the signal;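 note: MIG protein level measured by ELISA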
[8] = read-out: serum amyloid A (SAA), SAA1 (gene 6288); assay: BSK_CASM3C_SAA: BioMAP Diversity Plus: CASM3C Assay for serum amyloid A (SAA) Biomarker Activity (AID 2283049); conditions: primary human coronary artery smooth muscle cells; actives raise or lower the signal;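 note: SAA protein level quantified by ELISA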
[9] = BSK_CASM3C_SRB: Viability Assessment in the BioMAP Diversity Plus: CASM3C Assay (AID 2283050); conditions: primary human coronary artery smooth muscle cells;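 note: total protein by SRB staining as cytotoxicity measure in parallel cultures; cells exposed to compound for 24 h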
[10] = read-out: Thrombomodulin, THBD (gene 7056); assay: BSK_CASM3C_Thrombomodulin: BioMAP Diversity Plus: CASM3C Assay for Thrombomodulin Biomarker Activity (AID 2283051); conditions: primary human coronary artery smooth muscle cells; actives raise or lower the signal;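 note: thrombomodulin protein level measured by ELISA 24 h after dosing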
[11] = read-out: Tissue Factor, F3 (gene 2152); assay: BSK_CASM3C_TissueFactor: BioMAP Diversity Plus: CASM3C Assay for Tissue Factor Biomarker Activity (AID 2283052); conditions: primary human coronary artery smooth muscle cells; actives raise or lower the signal;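 note: cell surface tissue factor protein level read by ELISA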
[12] = read-out: Interferon-gamma inducible Protein 10 (IP10), CXCL10 (gene 3627); assay: BSK_hDFCGF_IP10: BioMAP Diversity Plus: hDFCGF Assay for Interferon-gamma inducible Protein 10 (IP10) Biomarker Activity (AID 2283053); conditions: primary human foreskin fibroblasts; actives raise or lower the signal
Summary of the method: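 Cells: human dermal foreskin fibroblasts. Exposure: 24 h post-dosing. Detection: IP-10 ELISA, with values expressed against DMSO controls and fitted in both directions.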

[13] = read-out: Urokinase-type plasminogen activator receptor (uPAR), PLAUR (gene 5329); assay: BSK_CASM3C_uPAR: BioMAP Diversity Plus: CASM3C Assay for Urokinase-type plasminogen activator receptor (uPAR) Biomarker Activity (AID 2283054); conditions: primary human coronary artery smooth muscle cells; actives raise or lower the signal;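 note: cell-surface uPAR protein level quantified by ELISA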
[14] = read-out: Vascular cell adhesion molecule 1 (VCAM1), VCAM1 (gene 7412); assay: BSK_CASM3C_VCAM1: BioMAP Diversity Plus: CASM3C Assay for Vascular cell adhesion molecule 1 (VCAM1) Biomarker Activity (AID 2283055); conditions: primary human coronary artery smooth muscle cells; actives raise or lower the signal;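 note: VCAM-1 protein level quantified by ELISA on the cells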
[15] = read-out: Collagen III, COL3A1 (gene 1281); assay: BSK_hDFCGF_CollagenIII: BioMAP Diversity Plus: hDFCGF Assay for Collagen III Biomarker Activity (AID 2283056); conditions: primary human foreskin fibroblasts; actives raise or lower the signal
Summary of the method: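 ELISA readout of Collagen III in human dermal (foreskin) fibroblasts, taken 24 h post-treatment. Gain or loss relative to DMSO vehicle fitted in both directions.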

[16] = read-out: Epidermal growth factor receptor (EGFR), EGFR (gene 1956); assay: BSK_hDFCGF_EGFR: BioMAP Diversity Plus: hDFCGF Assay for Epidermal growth factor receptor (EGFR) Biomarker Activity (AID 2283057); conditions: primary human foreskin fibroblasts; actives raise or lower the signal
Summary of the method: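 Dosing human primary skin fibroblasts, then measuring surface EGFR by ELISA at 24 h, gives the endpoint; gains and losses relative to DMSO were fitted in both directions.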

[17] = read-out: Interleukin-8 (IL8), CXCL8 (gene 3576); assay: BSK_hDFCGF_IL8: BioMAP Diversity Plus: hDFCGF Assay for Interleukin-8 (IL8) Biomarker Activity (AID 2283058); conditions: primary human foreskin fibroblasts; actives raise or lower the signal
Summary of the method: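 IL-8 levels read by ELISA at 24 hours after dosing human skin fibroblast cultures. Parallel SRB staining assessed overt cytotoxicity, and gain or loss of signal was fitted against DMSO control.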

[18] = BSK_hDFCGF_Proliferation: Cell Proliferation Assessment in the BioMAP Diversity Plus: hDFCGF Assay (AID 2283059); conditions: primary human foreskin fibroblasts;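 note: curves fitted for both rise and fall of signal versus DMSO baseline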
Summary of the method: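 Steps: dose primary human dermal fibroblasts (foreskin); […] fix in 10% TCA; stain with 0.1% SRB; read 560 nm; fit gain or loss of signal against DMSO.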

[19] = read-out: Macrophage colony-stimulating factor (MCSF), CSF1 (gene 1435); assay: BSK_hDFCGF_MCSF: BioMAP Diversity Plus: hDFCGF Assay for Macrophage colony-stimulating factor (MCSF) Biomarker Activity (AID 2283060); conditions: primary human foreskin fibroblasts; actives raise or lower the signal
Summary of the method: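 M-CSF levels read by ELISA at 24 h post-dosing in human skin fibroblasts. Parallel cultures stained with SRB assessed cytotoxicity at the same time point; response fitted in both directions against the DMSO baseline.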

[20] = BSK_hDFCGF_SRB: Viability Assessment in the BioMAP Diversity Plus: hDFCGF Assay (AID 2283061); conditions: primary human foreskin fibroblasts;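 note: cells exposed to compound for 24 h before the read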
Summary of the method: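 Viability was read as total protein: after 10% TCA fixation, wells were stained with 0.1% sulforhodamine B and read at 560 nm. Primary human foreskin fibroblasts were dosed for 24 h, with bidirectional fitting versus DMSO.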

Measured: AC50

CCOC(=O)[C@H](C)Oc1ccc(Oc2nc3ccc(Cl)cc3o2)cc1
active: [15] 3.97 µM | [18] 24.9 µM | [20] 0.508 µM
inactive: all other assays above

CC(=O)[C@H]1CC[C@H]2[C@@H]3CCC4=CC(=O)CC[C@]4(C)[C@H]3CC[C@]12C
active: [2] 8.61 µM | [5] 3.95 µM | [6] 12.7 µM | [15] 24 µM | [18] 14.7 µM
inactive: all other assays above

CCC(O)=C1C(=O)CC(C(=O)O)CC1=O (stereo not given)
inactive: all assays above

CCOC(=O)c1ccc(O)cc1
inactive: all assays above

CCCN(CCC)C(=O)SCC
inactive: all assays above

COC(=O)c1cccc(C)c1S(=O)(=O)NC(=O)Nc1nc(OCC(F)(F)F)nc(N(C)C)n1
inactive: all assays above

COC(=O)c1ccccc1S(=O)(=O)NC(=O)Nc1nc(OC(F)F)cc(OC(F)F)n1
inactive: all assays above

N#CSCSc1nc2ccccc2s1
active: [1] 10.8 µM and 31.2 µM | [2] 2.62 µM and 36.7 µM | [3] 6.33 µM and 26.9 µM | [4] 8.61 µM | [5] 9.06 µM and 29.6 µM | [6] 1.33 µM and 5.49 µM | [7] 7.5 µM and 18.8 µM | [8] 4.93 µM and 33.5 µM | [9] 11.9 µM and 31.5 µM | [10] 36.7 µM | [11] 1.85 µM | [12] 1.49 µM and 227 nM | [13] 5.35 µM and 30 µM | [14] 6.34 µM and 27.7 µM | [15] 1.19 µM and 424 nM | [16] 2.01 µM | [17] 2.43 µM | [18] 632 nM and 148 nM | [19] 1.56 µM and 1.28 µM | [20] 1.08 µM and 155 nM
inactive: [4] | [10] | [11] | [16] | [17]

Oc1ccc(C(c2ccc(O)cc2)C(Cl)(Cl)Cl)cc1
active: [3] 9.36 µM | [6] 20 µM | [9] 20.9 µM | [10] 15.5 µM | [12] 23.8 µM | [13] 11.3 µM | [15] 11.7 µM | [16] 13.3 µM | [17] 31.3 µM | [18] 13.5 µM | [19] 21.5 µM | [20] 29.3 µM
inactive: [1] | [2] | [4] | [5] | [7] | [8] | [11] | [14]

O=C(c1ccccc1)C1CCCCC1
inactive: all assays above

Cc1nn(C)c(Oc2ccccc2)c1C=NOCc1ccc(C(=O)OC(C)(C)C)cc1
active: [6] 20 µM | [10] 16.3 µM | [12] 27.9 µM | [15] 4.21 µM | [16] 3.95 µM | [18] 6.94 µM | [19] 18.8 µM | [20] 15.4 µM
inactive: all other assays above

CCCOC(=O)NCCCN(C)C
inactive: all assays above
